Here are results for 36 compounds from PubChem BioAssay (EPA / NIEHS).

Experiment [1] is described as follows: ATG_XTT_Cytotoxicity_XSP2: Cytotoxicity Assessment in the Attagene TRANS-FACTORIAL Multi-Species (XSP2) HepG2 Assay (AID 2283837). Summed up: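 XTT-based cell number read-out in human HepG2 liver cells carrying transfected reporter units, measured 24 h after chemical dosing. Activity is signal loss versus DMSO baseline.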
Experiment [2] deals with human Thyroid hormone Receptor alpha (TRa), THRA (gene 7067) (UniProt P10827). Put plainly: ATG_hTRa_XSP2: Attagene TRANS-FACTORIAL Multi-Species (XSP2) HepG2 Assay for human Thyroid hormone Receptor alpha (TRa) (AID 2283838). A digest of the protocol: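 Gain-of-signal in reporter mRNA, relative to DMSO, after 24 h dosing of transfected HepG2; quantitation by RT-PCR fragment analysis on capillary electrophoresis.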
Chain of human Thyroid hormone Receptor alpha (TRa), THRA (gene 7067) (P10827 whole entry, looked up, the tested form may be a part): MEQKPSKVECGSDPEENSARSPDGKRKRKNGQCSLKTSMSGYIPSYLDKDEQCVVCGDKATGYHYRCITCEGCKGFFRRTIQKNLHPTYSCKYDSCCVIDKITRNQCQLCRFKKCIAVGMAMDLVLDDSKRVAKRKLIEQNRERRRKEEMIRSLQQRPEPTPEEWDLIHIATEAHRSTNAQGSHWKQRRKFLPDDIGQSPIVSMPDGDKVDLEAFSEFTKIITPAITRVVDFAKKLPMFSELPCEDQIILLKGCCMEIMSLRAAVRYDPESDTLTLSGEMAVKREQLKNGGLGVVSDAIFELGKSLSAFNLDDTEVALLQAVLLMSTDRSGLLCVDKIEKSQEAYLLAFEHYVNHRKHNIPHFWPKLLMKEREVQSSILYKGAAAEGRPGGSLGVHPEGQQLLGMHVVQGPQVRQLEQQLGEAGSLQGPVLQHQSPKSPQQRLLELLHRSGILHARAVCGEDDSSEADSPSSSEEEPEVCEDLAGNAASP

In experiment [3] the target is frog Thyroid hormone Receptor alpha (TRa), thra-a (gene 397942) (UniProt P15204). Put plainly: ATG_frTRa_XSP2: Attagene TRANS-FACTORIAL Multi-Species (XSP2) HepG2 Assay for frog Thyroid hormone Receptor alpha (TRa) (AID 2283839).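 For AC50: AC50 reflects induction of frog TRa-driven reporter mRNA above DMSO baseline.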 Summed up:
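Reporter transcripts were measured by RT-PCR with capillary electrophoresis after 24 h dosing of HepG2 carrying transiently transfected multi-reporter units, including a chimeric frog TRa-GAL4 construct. Activity was taken as increase over DMSO vehicle.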

The target of experiment [4] is human Thyroid hormone Receptor beta (TRb), THRB (gene 7068) (UniProt P10828). Put plainly: ATG_hTRb_XSP2: Attagene TRANS-FACTORIAL Multi-Species (XSP2) HepG2 Assay for human Thyroid hormone Receptor beta (TRb) (AID 2283840).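 Note: actives raise reporter mRNA so potency reflects agonist-like gain of signal.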 A digest of the protocol: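 Activity of exogenous human TRb–Gal4 fusion measured by reporter mRNA from RT-PCR and capillary electrophoresis, 24 h after dosing transfected HepG2. 6-alpha-fluorotestosterone (3 nM) and norgestrel (1.5 nM) present. Gain-of-signal fit relative to DMSO.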
Chain of human Thyroid hormone Receptor beta (TRb), THRB (gene 7068) (P10828 whole entry, looked up, the tested form may be a part): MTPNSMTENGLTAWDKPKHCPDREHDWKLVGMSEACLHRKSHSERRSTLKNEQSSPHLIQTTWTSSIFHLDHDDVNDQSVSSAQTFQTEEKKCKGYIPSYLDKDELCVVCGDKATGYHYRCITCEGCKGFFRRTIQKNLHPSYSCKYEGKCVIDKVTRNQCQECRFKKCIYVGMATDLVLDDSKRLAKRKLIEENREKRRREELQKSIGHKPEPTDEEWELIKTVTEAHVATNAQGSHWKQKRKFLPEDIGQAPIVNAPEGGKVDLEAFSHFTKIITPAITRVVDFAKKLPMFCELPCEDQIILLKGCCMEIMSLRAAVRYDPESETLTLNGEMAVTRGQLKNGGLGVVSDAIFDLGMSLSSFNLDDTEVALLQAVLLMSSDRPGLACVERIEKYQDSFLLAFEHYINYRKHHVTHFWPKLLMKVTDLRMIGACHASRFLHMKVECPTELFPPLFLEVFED

Experiment [5] relates to Sodium/Iodide Symporter (NIS), SLC5A5 (gene 6528). Put plainly: CPHEA_Stoker_NIS_Inhibition_RAIU: CPHEA's Radioactive Iodide Uptake (RAIU) Assay for Sodium/Iodide Symporter (NIS) Inhibition, Stoker and Laws Labs (AID 2283841). Summed up:
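HEK293T cells stably expressing human NIS (hNIS-HEK293T-EPA) were exposed to test chemicals at 0.001–100uM (0.5% final DMSO) with 125I at a final 329pM in HBSS/10mM HEPES pH 7.4. After 2 hours at room temperature and ice-cold washes, intracellular 125I was counted as CPM and normalized to DMSO wells.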

The nature of experiment [6]: CPHEA_Stoker_NIS_Cytotoxicity: Cytotoxicity Assessment for CPHEA's Radioactive Iodide Uptake (RAIU) Assay for Sodium/Iodide Symporter (NIS) Inhibition, Stoker and Laws Labs (AID 2283897).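 For AC50: active means loss of ATP signal versus DMSO meaning cytotoxicity.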 A digest of the protocol:
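hNIS-HEK293T-EPA human kidney cells were exposed for 2 hours at room temperature to test chemicals (0.001–100uM, 0.5% final DMSO) in HEPES-buffered HBSS, pH 7.4. Viability was read as ATP content by luciferase bioluminescence, loss of signal versus DMSO.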

A short description of experiment [7]: CEETOX_H295R_11DCORT_noMTC: CeeTox H295R High-throughput Steroidogenesis Assay for 11-Deoxycortisol (11DCORT), maximum tolerated concentration (MTC) filtered results only (AID 2283911; active = hit-call score of the fitted dose curve at least 0.9, where 1 is the maximum; inactive = score below 0.9). The conditions noted are these: actives raise or lower the signal. A digest of the protocol:
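Values carry no filtering for maximum tolerated concentration: medium from forskolin-primed (10 uM, 48 h) H295R cells after 48 h chemical exposure (0.1% DMSO) was MTBE-extracted, and 11-deoxycortisol quantified by reverse-phase HPLC-MS/MS. Fitting was bidirectional against DMSO.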

A short description of experiment [8]: CEETOX_H295R_OHPREG_noMTC: CeeTox H295R High-throughput Steroidogenesis Assay for OH-Pregnenolone (OHPREG), maximum tolerated concentration (MTC) filtered results only (AID 2283912; active = hit-call score of the fitted dose curve at least 0.9, where 1 is the maximum; inactive = score below 0.9). The following applies: actives raise or lower the signal. Summed up:
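Medium 17alpha-hydroxypregnenolone quantified by reverse-phase HPLC-MS/MS after 48 h chemical exposure of forskolin-prestimulated (10 uM, 48 h) H295R, 0.1% DMSO final. Fitting bidirectional relative to DMSO; no maximum-tolerated-concentration filtering applied.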

The nature of experiment [9]: CEETOX_H295R_OHPROG_noMTC: CeeTox H295R High-throughput Steroidogenesis Assay for OH-Progesterone (OHPROG), maximum tolerated concentration (MTC) filtered results only (AID 2283914; active = hit-call score of the fitted dose curve at least 0.9, where 1 is the maximum; inactive = score below 0.9). The conditions noted are these: actives raise or lower the signal. A digest of the protocol: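 After 48 h forskolin (10 uM) prestimulation, H295R adrenal cells received test chemical in 0.1% DMSO for 48 h. Medium 17alpha-hydroxyprogesterone was MTBE-extracted and measured by HPLC-MS/MS; gain or loss relative to DMSO, no MTT-based MTC filtering.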

Experiment [10] is described as follows: CEETOX_H295R_CORTISOL_noMTC: CeeTox H295R High-throughput Steroidogenesis Assay for Cortisol, maximum tolerated concentration (MTC) filtered results only (AID 2283916; active = hit-call score of the fitted dose curve at least 0.9, where 1 is the maximum; inactive = score below 0.9). The following applies: actives raise or lower the signal. A digest of the protocol: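 Cortisol secretion measured by LC-MS/MS after 48 h chemical treatment (final 0.1% DMSO) of forskolin-primed (10 uM, 48 h) H295R cells; gain or loss fitted relative to DMSO, without maximum-tolerated-concentration filtering.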

Inconclusive results are not listed. A structure can be active in one record and inactive in another. Activity calls are given as the source filed them. Rule for the calls, unless noted: active = hit-call score of the fitted dose curve at least 0.9, where 1 is the maximum; inconclusive = response in the unintended direction; inactive = score below 0.9.

One may read the AC50 as the midpoint of the concentration-response curve, whichever way the signal moves.

Chain of frog Thyroid hormone Receptor alpha (TRa), thra-a (gene 397942) (P15204 whole entry, looked up, the tested form may be a part): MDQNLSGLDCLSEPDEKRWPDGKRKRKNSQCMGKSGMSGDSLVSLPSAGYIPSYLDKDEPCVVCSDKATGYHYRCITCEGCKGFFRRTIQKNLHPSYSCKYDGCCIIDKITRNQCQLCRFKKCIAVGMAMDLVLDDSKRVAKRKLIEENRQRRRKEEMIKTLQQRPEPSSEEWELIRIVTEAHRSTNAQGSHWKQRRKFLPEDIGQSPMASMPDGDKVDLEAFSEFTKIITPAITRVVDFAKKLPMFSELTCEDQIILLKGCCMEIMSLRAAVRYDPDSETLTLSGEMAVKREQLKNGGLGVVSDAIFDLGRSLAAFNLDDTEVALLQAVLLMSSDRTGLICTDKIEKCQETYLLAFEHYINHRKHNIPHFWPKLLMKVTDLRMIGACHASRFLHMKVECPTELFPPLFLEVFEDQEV

As for `O=c1c(O)c(-c2ccc(O)cc2)oc2cc(O)cc(O)c12`, the call in experiment [1], in experiment [2], in experiment [3], in experiment [4], in [5] and in experiment [6] was inactive.

With `O=[N+]([O-])c1ccc(O)cc1C(F)(F)F`, the result in experiment [5] and in [6] was inactive.

Consider `Clc1ccc(C(c2ccccc2Cl)C(Cl)Cl)cc1` (stereo not drawn), for which, in experiment [1], the AC50 is 100 µM (active). The compound was classed as inactive in [2], in experiment [3], in experiment [4], in [5] and in [6].

Regarding `CC(CN=Cc1ccccc1O)N=Cc1ccccc1O` (stereo not drawn), the outcome in experiment [5] and in experiment [6] was inactive.

`Cc1ccc(S(=O)(=O)Oc2ccc(N=Nc3ccc(-c4ccc(N=Nc5c(O)ccc6cc(S(=O)(=O)O)cc(S(=O)(=O)O)c56)c(C)c4)cc3C)cc2)cc1`: the outcome in [5] was inactive. Moreover, in experiment [6], the AC50 is 13 µM (active).

For the compound `OCc1cccc(Oc2ccccc2)c1`, the result in experiment [1], in experiment [2], in [3] and in experiment [4] was inactive.

As for `CCCCCCCCc1ccc(S(=O)(=O)O)cc1`, the result in experiment [5] and in experiment [6] was inactive.

With `O=CCc1ccccc1`, the outcome in experiment [6] was inactive.

For `Cc1cc(=O)oc2cc(N(C)C)ccc12`, the compound was classed as inactive in experiment [1], in experiment [2], in experiment [3] and in experiment [4].

As to `CCCCCCCCCCCCCCN(CCO)CCO`, the result in experiment [5] and in [6] was inactive.

Regarding `C=C1CC[C@H](O)C/C1=C/C=C1\CCC[C@]2(C)[C@@H]([C@H](C)/C=C/[C@H](C)C(C)C)CC[C@@H]12`, the outcome in [5] and in [6] was inactive.

As for `OC[C@H]1O[C@@H]2O[C@H]3[C@H](O)[C@@H](O)[C@@H](O[C@H]4[C@H](O)[C@@H](O)[C@@H](O[C@H]5[C@H](O)[C@@H](O)[C@@H](O[C@H]6[C@H](O)[C@@H](O)[C@@H](O[C@H]7[C@H](O)[C@@H](O)[C@@H](O[C@H]8[C@H](O)[C@@H](O)[C@@H](O[C@H]9[C@H](O)[C@@H](O)[C@@H](O[C@H]1[C@H](O)[C@H]2O)O[C@@H]9CO)O[C@@H]8CO)O[C@@H]7CO)O[C@@H]6CO)O[C@@H]5CO)O[C@@H]4CO)O[C@@H]3CO`, the result in experiment [5] and in experiment [6] was inactive.

Turning to `CCCCCCC(=O)c1ccccc1`, the outcome in experiment [5] and in experiment [6] was inactive.

In the case of `c1ccc(Oc2ccccc2)cc1`, the outcome in experiment [5] and in [6] was inactive.

Consider `CCc1cc(C(C)(C)C)c(O)c(C(C)(C)C)c1`, for which the outcome in experiment [5] and in experiment [6] was inactive.

Turning to `O=C(c1ccccc1)C(O)c1ccccc1` (stereo not drawn), the result in experiment [5] and in experiment [6] was inactive.

Regarding `C=C[Si]1(C)O[Si](C)(C=C)O[Si](C)(C=C)O[Si](C)(C=C)O1` (stereo not drawn), the compound was classed as inactive in [7], in experiment [8] and in experiment [10]. The AC50 in experiment [9] was 87.1 µM (active).

As for `[O-]n1ccccc1=S.[O-]n1ccccc1=S.[Zn+2]`, in experiment [5], the AC50 is 18.1 µM (active). The outcome in experiment [6] was inactive.

In the case of `CCOc1ccc(N=Nc2ccc(C=Cc3ccc(N=Nc4ccc(OCC)cc4)cc3S(=O)(=O)O)c(S(=O)(=O)O)c2)cc1`, the outcome in experiment [5] and in experiment [6] was inactive.

Take `CCCCCCCCSCCO`: the outcome in experiment [5] and in experiment [6] was inactive.

As for `COc1ccc(OC)c(N=Nc2c(O)ccc3ccccc23)c1`, the compound was classed as inactive in experiment [7], in [8], in experiment [9] and in experiment [10].

On to `OCC#CCO`, for which the outcome in experiment [5] and in [6] was inactive.

With `CCOC(=O)[C@@H](C)Oc1ccc(Oc2nc3ccc(Cl)cc3o2)cc1`, the outcome in [5] and in experiment [6] was inactive.

`CC=Cc1ccc(OC)c(OC)c1`: the result in [7], in [8], in experiment [9] and in experiment [10] was inactive.

Regarding `BrCc1cccc(Oc2ccccc2)c1`, the compound was called inactive in [2], in [3], in experiment [4], in [5] and in experiment [6].

In the case of `CCCCCC(C=O)=Cc1ccccc1`, the outcome in [5] and in experiment [6] was inactive.

For `CCCCCCCCCCCCN1CCCCCC1=O`, the result in experiment [5] and in experiment [6] was inactive.

Take `COc1ccc(N=Nc2cc(C)c(N=Nc3ccc(S(=O)(=O)O)cc3)cc2OC)cc1`: the outcome in [5] and in experiment [6] was inactive.

As to `O=C(CC(=O)c1ccccc1)c1ccccc1`, the outcome in experiment [5] and in experiment [6] was inactive.

Regarding `CCCCCCCCC=CCCCCCCCC1=NCCN1CCO`, the outcome in experiment [5] and in experiment [6] was inactive.

Regarding `CCCCC(CC)COC(=O)c1ccc(O)cc1` (stereo not drawn), the compound was called inactive in experiment [3] and in experiment [4]. Besides, the AC50 in [5] is 10.4 µM (active); in experiment [6] it was 83.9 µM (active).

On to `CCc1cc(Cc2cc(CC)cc(C(C)(C)C)c2O)c(O)c(C(C)(C)C)c1`, for which the outcome in experiment [5] was inactive.

As to `C[C@H]1O[C@@H](O[C@H]2[C@@H](O)C[C@H](O[C@H]3[C@@H](O)C[C@H](O[C@H]4CC[C@@]5(C)[C@H](CC[C@@H]6[C@@H]5C[C@@H](O)[C@]5(C)[C@@H](C7=CC(=O)OC7)CC[C@]65O)C4)O[C@@H]3C)O[C@@H]2C)C[C@H](O)[C@@H]1O`, the AC50 in experiment [5] was 1.12 µM (active). Besides, in experiment [6], the result was inactive.

With `C=C(C)C(=O)OCCOC1CC2CC1C1C=CCC21` (stereo not drawn), the result in [5] and in experiment [6] was inactive.

As for `O=C(Nc1ccc2c(O)c(N=Nc3ccc(N=Nc4ccc(S(=O)(=O)O)cc4)cc3)c(S(=O)(=O)O)cc2c1)c1ccccc1`, the compound was called inactive in [8] and in experiment [9].

For `Oc1ccc2cc(SSc3ccc4cc(O)ccc4c3)ccc2c1`, the outcome in experiment [1], in experiment [2], in experiment [3] and in experiment [4] was inactive. Also, the AC50 in experiment [2] was 132 µM (active); in [3] it was 160 µM (active); in experiment [4], 100 µM (active).
